Dicer processing: inhibitors of Dicer pre-microRNA processing, primary screen, biochemical, cat-ELCCA, chemiluminescence; Endoribonuclease Dicer (Homo sapiens), Q9UPY3; cat-ELCCA pre-miR-21 Dicer processing; active compounds read high; z-score at 25 µM; actives 6% (n = 47,000); AID 1347074, 2019; in the data active means z-score above about 3, passing the limit was not always enough;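 further: plate controls were vehicle for no effect and no enzyme for full effect; higher signal means more uncleaved substrate so more Dicer inhibition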
Target sequence (Q9UPY3 whole entry, looked up): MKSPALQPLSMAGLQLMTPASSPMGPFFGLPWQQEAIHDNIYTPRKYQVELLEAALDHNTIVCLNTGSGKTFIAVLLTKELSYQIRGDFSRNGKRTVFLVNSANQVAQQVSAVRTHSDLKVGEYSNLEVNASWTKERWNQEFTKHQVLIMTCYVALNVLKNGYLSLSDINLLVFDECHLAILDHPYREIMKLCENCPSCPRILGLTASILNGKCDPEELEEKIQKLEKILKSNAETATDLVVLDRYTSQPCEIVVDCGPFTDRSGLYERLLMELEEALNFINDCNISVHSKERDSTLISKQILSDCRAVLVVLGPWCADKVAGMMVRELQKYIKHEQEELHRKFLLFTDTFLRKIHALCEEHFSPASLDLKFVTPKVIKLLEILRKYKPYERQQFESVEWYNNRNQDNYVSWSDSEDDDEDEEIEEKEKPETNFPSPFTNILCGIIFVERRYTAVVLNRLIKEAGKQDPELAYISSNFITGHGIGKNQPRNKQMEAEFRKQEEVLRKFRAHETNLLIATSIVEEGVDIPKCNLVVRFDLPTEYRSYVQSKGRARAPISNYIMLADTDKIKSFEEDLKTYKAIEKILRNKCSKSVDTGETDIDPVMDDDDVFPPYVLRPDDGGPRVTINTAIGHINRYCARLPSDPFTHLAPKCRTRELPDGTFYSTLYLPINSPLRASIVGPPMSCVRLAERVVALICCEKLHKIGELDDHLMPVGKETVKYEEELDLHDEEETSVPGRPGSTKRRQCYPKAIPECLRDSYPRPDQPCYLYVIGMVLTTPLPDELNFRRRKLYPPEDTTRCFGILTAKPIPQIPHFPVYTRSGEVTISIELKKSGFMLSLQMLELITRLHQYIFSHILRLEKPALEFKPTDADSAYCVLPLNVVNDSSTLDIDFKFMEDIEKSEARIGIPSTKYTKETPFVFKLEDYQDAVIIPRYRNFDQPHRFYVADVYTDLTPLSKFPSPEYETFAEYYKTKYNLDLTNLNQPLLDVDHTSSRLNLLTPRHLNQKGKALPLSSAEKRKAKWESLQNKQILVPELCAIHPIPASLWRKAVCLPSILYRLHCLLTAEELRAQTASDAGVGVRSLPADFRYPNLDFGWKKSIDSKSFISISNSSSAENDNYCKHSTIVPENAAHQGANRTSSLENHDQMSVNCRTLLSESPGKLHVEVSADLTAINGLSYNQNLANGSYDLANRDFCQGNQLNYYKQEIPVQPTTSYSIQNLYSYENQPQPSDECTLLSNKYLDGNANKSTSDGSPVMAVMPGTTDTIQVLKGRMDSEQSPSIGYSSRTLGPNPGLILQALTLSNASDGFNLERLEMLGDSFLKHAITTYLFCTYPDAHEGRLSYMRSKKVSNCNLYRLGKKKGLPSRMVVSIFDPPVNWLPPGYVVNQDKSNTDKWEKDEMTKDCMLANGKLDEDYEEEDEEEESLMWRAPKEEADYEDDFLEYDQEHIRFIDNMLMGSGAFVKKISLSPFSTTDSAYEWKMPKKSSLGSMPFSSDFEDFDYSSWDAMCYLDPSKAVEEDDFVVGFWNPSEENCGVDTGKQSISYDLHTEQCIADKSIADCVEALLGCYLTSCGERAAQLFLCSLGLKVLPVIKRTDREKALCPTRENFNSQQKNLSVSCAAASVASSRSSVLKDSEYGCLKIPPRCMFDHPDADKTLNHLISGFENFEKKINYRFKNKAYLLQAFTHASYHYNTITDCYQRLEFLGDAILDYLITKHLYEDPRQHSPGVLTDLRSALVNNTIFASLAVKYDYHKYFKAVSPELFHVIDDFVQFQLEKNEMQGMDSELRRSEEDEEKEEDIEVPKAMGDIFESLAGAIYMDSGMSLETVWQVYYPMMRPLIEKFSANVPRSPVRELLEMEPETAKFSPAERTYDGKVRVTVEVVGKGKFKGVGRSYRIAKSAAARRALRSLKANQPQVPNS
* hit, by the source's call. Many of the other results were omitted from the sample, so hits are more common in it than they were.

SMILES | Dicer processing
CCCN1C(=O)C(O)(CC(=O)c2ccc(C)o2)c2ccccc21 (stereo unspecified) | -0.15
Cc1onc(-c2c(Cl)cccc2Cl)c1C(=O)Nc1ccccc1[N+](=O)[O-] | -2.2
NC1=NC(c2ccccc2O)n2c(nc3ccccc32)N1 (stereo unspecified) | 3.6*
Cc1ccc(COc2ncnc3cc(Cl)ccc23)cc1 | 1.7
C=C(C)CC1C(=O)N(S(=O)(=O)c2ccc(Cl)cc2)N=C1C (stereo unspecified) | -1.6
CC1=C(C(=O)OC(C)C)C(c2coc3ccccc3c2=O)C2=C(CC(c3cccs3)CC2=O)N1 (stereo unspecified) | 3.3*
CCOC(=O)C1=C(C)NC2=C(C(=O)CCC2)C1c1ccc(C)cc1 (stereo unspecified) | -2.3
CCOc1cccc(C2Nc3ccc(C)cc3-c3cc(C)nn32)c1O (stereo unspecified) | 1.5
COc1ccc(/C=C/c2nc(-c3ccccc3O)n[nH]2)cc1 | 26*
FC(F)(F)c1ccncc1-c1nnnn1-c1ccccc1Cl | -1.6
COC(=O)c1ccsc1-n1c(C)ccc1C | 0.82
N#C/C(=C\c1c(Cl)cccc1Cl)S(=O)(=O)c1cccs1 | -0.95
CCOC(=O)C(NC(=O)c1cccc(C)c1)(Nc1ccc(C)cn1)C(F)(F)F (stereo unspecified) | -1.9
NS(=O)(=O)c1cc([N+](=O)[O-])c(Sc2ccc(Cl)cc2)s1 | -8.4
CC(C)CNC1CC(=O)N(c2ccc(C(C)C)cc2)C1=O (stereo unspecified) | -0.87
COC(=O)C1=C(C)NC2=C(C(=O)CCC2)C1c1ccc(SC)cc1 (stereo unspecified) | 1.7
CCCCN1C(=O)C2(/C(=C(/O)c3ccc(C)c(F)c3)C(=O)C(=O)N2CCCOC)c2ccccc21 (stereo unspecified) | 1.7
CN(C)c1ccc(-c2nc3cc(N)ccc3o2)cc1 | 3.4*
CCOC(=O)c1cnn2c1nc(Sc1ccc(C)cc1)c1ccccc12 | 2.3
COc1cc2c(c(OC)c1OC)C(=O)/C(=C/N(C)C)C2 | -2.3
CCN(CC)c1ccc(Nc2nc(-c3sc(N)nc3C)cs2)cc1 | -0.11
CCOC(=O)/C(C#N)=C/c1ccc(N(C)C)cc1Cl | 0.39
Cc1ccc(S(=O)(=O)NNC(=S)Nc2c(Cl)cccc2Cl)cc1 | -0.42
CC(C)(C)c1cc2nc(C(F)(F)F)cc(Oc3ccc(Cl)cc3)n2n1 | -0.68
CCCCCCc1cc2c(C)cc(=O)oc2cc1O | 0.29
SMILES | Dicer processing
COc1ccc2[nH]c(C)c(CN3CCN(C)CC3)c(=O)c2c1 | 1.8
COc1cc(C2C(C(=O)OC(C)C)=C(C)NC3=C2C(=O)CCC3)cc(Cl)c1O (stereo unspecified) | -1.4
O=c1c(N2CCCCC2)c(N2CCCCC2)c1=O | 7.3*
CCc1ccnc(NS(=O)(=O)c2ccccc2)c1 | 3.8*
COc1ccccc1-c1nnc(SCc2ccccc2)o1 | 0.08
Cc1ccc(C2Nn3c(C)nnc3SC2C(=O)Nc2ccc(C)cc2Br)cc1 (stereo unspecified) | 0.22
CC(=O)/C(N=Nc1ccc2c(c1)OCO2)=C(\C)O | 1.3
CC(=O)NC(NCc1ccc(F)cc1)(C(F)(F)F)C(F)(F)F | -1.1
Cc1cc2n(n1)C(c1ccc(O)cc1)Nc1c(C)cccc1-2 (stereo unspecified) | 4.8*
Cc1ncc(CSCC(=O)Nc2cc(C(F)(F)F)cc(C(F)(F)F)c2)c(CO)c1O | -0.58
CCOC(=O)c1ccc(N2C(=O)CS(=O)(=O)CC2=O)cc1 | 0.51
COc1ccc2c(c1)-c1c(sn(-c3cc(C)ccc3O)c1=S)C(C)(C)N2 | 1.9
COc1cc(S(=O)(=O)N2CCN(Cc3ccc4c(c3)OCO4)CC2)ccc1Cl | 1.2
NC(=S)N/N=C/c1cccc(C(F)(F)F)c1 | 0.57
CCOc1ccc(C2c3c(oc4ccccc4c3=O)C(=O)N2Cc2ccc3c(c2)OCO3)cc1OCC (stereo unspecified) | -0.74
CCOC(=O)/C(C#N)=C/c1csc([N+](=O)[O-])c1 | 3.1*
Nc1ccc(C(=O)O)c2c(C(=O)O)cccc12 | -0.03
O=C(c1nnc(-c2ccccc2)o1)N1CCN(c2ccc(C(F)(F)F)cn2)CC1 | 1.4
CC(=O)Oc1cc2sc(=O)oc2c2ccccc12 | -4.4
CSC1=N/C(=C\c2ccc(Cl)cc2)C(=O)N1Cc1ccc(Cl)cc1 | 0.77
c1ccc(-c2csc3ncnc(N4CCCC4)c23)cc1 | 1.8
N#CC1=C(N)NC(=S)C(C(N)=O)C1c1ccccc1 (stereo unspecified) | -4.2
COc1ccccc1C1NC(=O)c2c(sc3c2CCN(C)C3)N1 (stereo unspecified) | -2.1
O=C(Cn1nnc2sc3c(c2c1=O)CCCC3)Nc1ccccc1 | 0.74
CC(C)n1cc(-c2nc(-c3ccc(Cl)cc3)cs2)c(=O)n(Cc2ccccc2)c1=O | -0.66
SMILES | Dicer processing
N#Cc1ccsc1NC(=O)c1ccc2c(c1)CCO2 | 1.7
CCOC(=O)/C(C)=N/Nc1ccc(F)cc1 | 0.97
C/C(COc1ccc(Cl)cc1Cl)=N\OC(=O)c1cccc(C)c1 | -0.6
c1cc(CN2CCN(Cc3ccncc3)CC2)ccn1 | 11
COc1ccc(OC)c(C2CC(c3ccc(OC)c(OC)c3)=NN2S(=O)(=O)c2ccc(C)cc2)c1 (stereo unspecified) | -0.24
CCOC(=O)c1c(C)c(=O)oc2c1c(=O)[nH]n2-c1ccccc1 | -1.1

Assay outcomes as filed in PubChem.
